Cruzain Triton – cruzain (T. cruzi) inhibition with detergent. P25779. purified cruzain, Z-FR-AMC fluorescence, 0.01% Triton. Potency, µM, without a hit: max response, negative = inhibition, hits mostly inhibitors. actives 0.43% (n = 200,000);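 note: plate controls were neutral wells for no effect and buffer without enzyme for full effect; nearly all actives have a fitted effect of over 40% in size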
Target sequence (P25779 123-467 limits assumed): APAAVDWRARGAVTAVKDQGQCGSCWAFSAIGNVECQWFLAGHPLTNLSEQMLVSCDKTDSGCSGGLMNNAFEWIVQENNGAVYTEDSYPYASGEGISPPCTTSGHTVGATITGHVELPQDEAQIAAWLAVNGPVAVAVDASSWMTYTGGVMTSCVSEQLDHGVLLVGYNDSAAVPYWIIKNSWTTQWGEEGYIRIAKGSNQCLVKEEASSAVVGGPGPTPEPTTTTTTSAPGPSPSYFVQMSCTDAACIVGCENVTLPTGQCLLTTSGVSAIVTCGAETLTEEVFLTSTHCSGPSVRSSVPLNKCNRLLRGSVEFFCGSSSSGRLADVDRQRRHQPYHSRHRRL
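Z-FR-AMC hydrolysis (2 uM substrate) by cruzain (1.5 nM) monitored kinetically at ex 360/em 450 nm after 15 min room-temperature compound exposure; 0.01% Triton X-100, pH 5.5, 5 mM DTT.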
Cruzain noTriton – cruzain (T. cruzi) inhibition without detergent. actives 2.3% (n = 200,000). Potency, µM, for the others: max response, negative = inhibition, actives largely listed as inhibitors. purified cruzain, Z-FR-AMC fluorescence, no detergent. P25779;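 note: plate controls were enzyme without inhibitor for no effect and buffer without enzyme for full effect; nearly all actives have a fitted effect of over 40% in size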
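Detergent-free condition (0.00005% Triton X-100) in acetate buffer pH 5.5 with DTT. 1.5 nM enzyme and compound were pre-mixed 15 min, then 2 uM Z-FR-AMC substrate added; reaction progress from fluorescence change between first and third reads (60 s).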
Numbers without * were called inactive; ? = inconclusive. Shown are actives, neighbours in structure and some others; about 2.4% of the full set was active somewhere. Calls come from the whole dose curve; as a rule, active = well fitted curve in the direction sought with a large enough effect; inconclusive = small, poorly fitted or top-dose-only effect, or another doubt; inactive = no such curve, though single readings can be large; an effect the other way counts as inactive or inconclusive. Potency is the fitted concentration of half-maximal effect.

SMILES	Cruzain Triton	Cruzain noTriton
CCOC(=O)N1CCc2c(sc3c2c(=O)n(Cc2ccccc2)c(=O)n3Cc2cccc(Cl)c2)C1	-3%	7.9µM*
CCOC(=O)c1oc2ccc(S(=O)(=O)n3nc(-c4ccc(C)cc4)cc3N)cc2c1C	-1%	?
O=S1(=O)CCN(Cc2cccc(Cl)c2)CC1	0%	-6%
O=C(CSc1ncnc2scc(-c3ccccc3)c12)N1CCN(c2ccccc2F)CC1	-4%	32µM*
CCc1ccc2[nH]c3nc(SCc4nnc(-c5ccc(C)cc5)o4)nnc3c2c1	0%	13µM*
O=C(CC1C(=O)N(c2ccccc2)C(=O)N1Cc1ccc2c(c1)OCO2)Nc1ccccc1 (configuration not stated)	-1%	-4%
CN(C)c1ccc(/C=N/c2cc(-c3ccccc3)nn2-c2ccccc2)cc1	-5%	20µM*
CCc1ccc(NC(=O)c2ccc(F)c(S(=O)(=O)NCCc3ccc(OC)c(OC)c3)c2)cc1	-3%	?
CC(=O)c1ccc2c(c1)C1C=CCC1C(c1ccncc1)N2 (configuration not stated)	-10%	30%
O=C(CN1C(=O)C2CC=CCC2C1=O)Nc1nnc(SCc2c(Cl)cccc2Cl)s1 (configuration not stated)	1%	16µM*
COc1ccc(NC(=O)CN2C(=O)C(C)N=C(c3ccccc3)c3ccccc32)cc1OC (configuration not stated)	-1%	?
CCNc1ncc2nc(-c3cc(F)cc(F)c3)c(=O)n(C3CC3)c2n1	4%	16%
O=C(NCc1ccccc1Cl)c1ccc2c(c1)nnn2C1CCCC1	-3%	-13%
COc1ccccc1C(=O)Nc1sc2c(c1C(=O)NCc1ccco1)CCCC2	-24%	7.9µM*
CC(C)Oc1ccc(C(=O)Nc2ccc(N3CCCC3)cc2)cc1	-28%	4µM*
CC(C)OC(=O)c1c(NC(=O)C2c3ccccc3Oc3ccccc32)sc2c1CCCC2	-7%	6.3µM*
CC/C=C\C/C=C\C/C=C\C/C=C\C/C=C\C/C=C\CCC(N)=O	1%	-5%
O=C(N/N=C/C=C/c1ccccc1)c1ccc(Br)cc1	3%	20µM*
COc1ccc(NC(=O)c2oc3ccccc3c2NC(=O)Cc2coc3c(C)c(C)ccc23)cc1	-4%	?
O=C(CCCCn1c(=O)c2ccccc2n(Cc2ccccc2Cl)c1=O)NCCc1ccccc1	2%	20%
Cc1cc(C)cc(NS(=O)(=O)c2ccc3[nH]cc(C(=O)NCCc4ccccc4)c(=O)c3c2)c1	-2%	?
c1ncc(-c2ccoc2)c(NC2CC2)n1	2%	-6%
CC(/C=C1\N=C(SCc2ccccc2Cl)SC1=O)=C\c1ccccc1	-5%	25µM*
COc1ccccc1C(=O)OCc1cc(=O)n2nc(C(C)C)sc2n1	-4%	-5%
O=C(Nc1cnn(Cc2ccc(Cl)cc2Cl)c1)c1noc2c1CCc1ccccc1-2	-6%	7.9µM*
SMILES	Cruzain Triton	Cruzain noTriton
CCOC(=O)c1c(-c2ccc(C)o2)csc1NC(=O)CSc1nnc(C)s1	-7%	?
CSc1nc(N)c(C#N)c(-c2ccc(Cl)cc2)c1C#N	-4%	-14%
COc1cc(/C=N/NC(=O)CNC(=O)c2ccccc2)ccc1OC(=O)c1cccs1	-6%	0%
COc1ccc(/C(C)=N/OC/C(O)=C(\C#N)c2nc3ccccc3[nH]2)cc1	1%	5µM*
O=C(O)CCC(=O)Nc1nc(-c2ccccc2)cs1	2%	-10%
CCCCN(CC)CCNC(=O)CN1C(=O)COc2ccc(S(=O)(=O)N3CCOCC3)cc21	2%	-3%
COc1ccc(-c2nc3cnc(N4CCOCC4)nc3n(C[C@H]3CCCO3)c2=O)cc1	3%	?
Cc1ccc(N2C(=O)[C@@H]3[C@H](C2=O)[C@H]2C=CC=NN2[C@@H]3C(=O)Nc2ccc(Cl)cc2)cc1	-8%	-1%
COc1cc(NS(=O)(=O)c2ccc(NC(=S)NC(=O)c3cccs3)cc2)nc(OC)n1	-11%	-3%
COc1ccc(C)cc1NC(=O)C(=O)NCCc1sc(-c2ccc(Cl)cc2)nc1C	0%	-8%
c1ccc(-c2ccc(N3CCCC4(CCNCC4)C3)cc2)cc1	-3%	32µM*
O=[N+]([O-])c1cccc(/C=N\N2CCN(c3ccc(Cl)cc3)CC2)c1	-2%	25µM*
COc1ccc2c(c1[N+](=O)[O-])CCC/C2=N/OC(=O)c1cccc2ccccc12	-2%	20µM*
Cc1ccc(S(=O)(=O)N2CCN(C(=O)CSc3ncc(C(F)(F)F)cc3Cl)CC2)cc1	-4%	7%

From PubChem BioAssay
